{"source": "PubChem BioAssay AID1621", "about": "(Southern Research Specialized Biocontainment Screening …, 2009)", "note": "Screen size: about 290,000 compounds; about 60 (0.02%) were called active. Another 1% or so got no clear call; they are omitted. The list is a sample of the results. Potency and affinity values are given separately. Values without a mark were called inactive. The rule behind the calls is not given here.", "data": [{"experiment": "West Nile virus antiviral activity, cell-based, CPE readout (AID 1621)", "details": "West Nile virus-infected cells, at 10 µM, stronger effect = higher value", "units": {"CPE inhibition": "%"}, "values": [{"compound": "O=C(CCn1c(=S)[nH]c2ccccc2c1=O)N1CCCCC1", "CPE inhibition": 0}, {"compound": "O=C(N/N=C\\c1ccc(S(=O)(=O)O)o1)c1ccc2c(c1)OCO2", "CPE inhibition": -0.67}, {"compound": "CCN1CCN(CCNC(=O)c2ccc(/C=C3/Sc4ccccc4N(Cc4ccccc4C)C3=O)cc2)CC1", "CPE inhibition": -0.85}, {"compound": "O=C(NCCN1CCOCC1)c1ccc(/C=C2\\Sc3ccccc3N(Cc3ccccc3F)C2=O)cc1", "CPE inhibition": 2.03}, {"compound": "CC(NS(=O)(=O)c1ccc(Cl)cc1)C(c1cccs1)N1CCN(C)CC1", "note": "(stereo not given)", "CPE inhibition": -0.37}, {"compound": "CCCCOc1cccc(C(=O)Nc2ccc(S(=O)(=O)Nc3nnc(CC)s3)cc2)c1", "CPE inhibition": -0.64}, {"compound": "COc1ccc(N=C2CC(C)(C)CC(=O)/C2=C(/O)c2ccccc2)cc1", "CPE inhibition": -0.15}, {"compound": "COC(=O)c1scc(C)c1NC(=O)Nc1ccccc1", "CPE inhibition": 1.33}, {"compound": "O=C(NC1CCCC1)C(c1cccs1)N(CC1CCCO1)C(=O)Cc1cccs1", "note": "(stereo not given)", "CPE inhibition": -0.52}, {"compound": "Cc1cc(C)c(S(=O)(=O)n2c([N+](=O)[O-])cnc2C)c(C)c1", "CPE inhibition": 1.59}, {"compound": "CN1CCN(C(=O)c2ccccc2NC(=O)c2sc3ccccc3c2Cl)CC1", "CPE inhibition": -1.33}, {"compound": "CN1CCN(c2ccccc2NC(=O)c2sc3ccccc3c2Cl)CC1", "CPE inhibition": -0.79}, {"compound": "O=C(O)C1CCCN1C(=O)Nc1ccc(F)cc1", "note": "(stereo not given)", "CPE inhibition": -0.08}, {"compound": "CCN1CCN(CCNC(=O)c2ccc3nc(-c4cccc(C)c4)c(-c4cccc(C)c4)nc3c2)CC1", "CPE inhibition": -1.29}, {"compound": "COc1ccc(-c2nc3ccc(C(=O)NCCCN4CCOCC4)cc3nc2-c2ccc(OC)cc2)cc1", "CPE inhibition": 0.5}, {"compound": "c1ccc(OCCCCn2cnc3ccccc32)cc1", "CPE inhibition": -0.39}, {"compound": "O=C(c1ccco1)c1cn[nH]c1-c1ccc(Cl)cc1O", "CPE inhibition": 0.03}, {"compound": "CC(=O)NCC(=O)NC(C(=O)Nc1ccc2c(c1)OCCO2)c1ccc(C)cc1", "note": "(stereo not given)", "CPE inhibition": -0.73}, {"compound": "CN(C)S(=O)(=O)c1cccc(NC(=O)c2cncc(Br)c2)c1", "CPE inhibition": 0.06}, {"compound": "Cc1ccc(S(=O)(=O)N(C)C)cc1NC(=O)c1ccncc1", "CPE inhibition": 0.43}, {"compound": "C/C=C/c1ccc(OCCCNC(C)CC)c(OC)c1", "note": "(stereo not given)", "CPE inhibition": -0.34}, {"compound": "CC(/C=C/c1ccco1)=N\\NC(=O)CNc1cccc(C)c1", "CPE inhibition": -0.57}, {"compound": "CCCCOP(=O)(c1ccc(N(C)C)cc1)C(O)c1ccc(OC)cc1", "note": "(stereo not given)", "CPE inhibition": -0.79}, {"compound": "Cc1ccccc1NC1=CC(=O)CC(C)(C)C1", "CPE inhibition": -0.82}, {"compound": "COc1cc(CNC(C)(C)CO)cc(Br)c1OCc1ccccc1", "CPE inhibition": -0.18}, {"compound": "COc1cc(CNC(C)(C)CO)cc(Br)c1OCc1ccc(Cl)cc1Cl", "CPE inhibition": 15.4}, {"compound": "CC1C(O)=C(c2nc3ccccc3[nH]2)C(=N)N1c1ccccc1", "note": "(stereo not given)", "CPE inhibition": 1.12}, {"compound": "CC(O)CNc1ccc(-c2n[nH]c(=O)c3ccccc23)cc1[N+](=O)[O-]", "note": "(stereo not given)", "CPE inhibition": -1.06}, {"compound": "CCCn1c(SCC(=O)N(CC)CC)nnc1-c1ccncc1", "CPE inhibition": -0.86}, {"compound": "O=C(NCCCN1CCCC1)c1cc2c(Cl)nc3ccccc3c2s1", "CPE inhibition": 0.85}, {"compound": "CC1CCN(CCCNC(=O)c2cc3c(Cl)nc4ccccc4c3s2)CC1", "CPE inhibition": 3.15}, {"compound": "CNC(=O)OC(C)CNS(=O)(=O)c1ccc(C)cc1", "note": "(stereo not given)", "CPE inhibition": -0.03}, {"compound": "CCc1c(C(=O)Nc2ncn(Cc3cccc(C)c3)n2)csc1C", "CPE inhibition": -0.2}, {"compound": "COc1ccccc1C(=O)NCCC(=O)NCCc1ccccc1", "CPE inhibition": 0.26}, {"compound": "Cc1cc(C)cc(NC(=O)[C@H](Cc2c[nH]c3ccccc23)NC(=O)[C@@H]2Cc3ccccc3CN2)c1", "CPE inhibition": -1.23}, {"compound": "Cc1ccc(NC(=O)[C@H](Cc2ccccc2)NC(=O)[C@@H]2Cc3ccccc3CN2)c(C)c1", "CPE inhibition": -0.41}, {"compound": "CCOC(=O)c1ccc(NC(=S)N(CCCN2CCN(CC)CC2)Cc2ccco2)cc1", "CPE inhibition": -0.57}, {"compound": "COc1cc2c(cc1OC)-c1cc(Nc3ccc(C(=O)O)cc3)nc(=O)n1CC2", "CPE inhibition": -0.34}, {"compound": "CC(C(=O)Nc1cccc(S(=O)(=O)N2CCOCC2)c1)N1CCN(c2ccc(F)cc2)CC1", "note": "(stereo not given)", "CPE inhibition": -1.17}, {"compound": "CCOCC(=O)Nc1cccc(SC)c1", "CPE inhibition": 0.36}, {"compound": "CCN(CCN1CCCC1)C(=O)c1cc(COc2ccccc2SC)on1", "CPE inhibition": -1.45}, {"compound": "O=C(COc1ccc(Cl)cc1)NC1=NN(c2ccccc2)C(=O)C1", "CPE inhibition": -0.49}, {"compound": "Nc1nc(NCCO)nc(NC2CCCCC2)c1[N+](=O)[O-]", "CPE inhibition": 1.53}, {"compound": "CN(C)CCCNc1nc(N)c([N+](=O)[O-])c(NC2CCCCC2)n1", "CPE inhibition": 1.01}, {"compound": "CC(C)OC(=O)CC(=O)CSc1nc(-c2ccc(F)cc2)cc(-c2ccccc2)c1C#N", "CPE inhibition": -0.46}, {"compound": "O=S(=O)(CCSc1ccc(C(F)(F)F)cn1)c1ccc(Cl)cc1", "CPE inhibition": -0.47}, {"compound": "CCCN(CCC)CCCNC(=S)Nc1ccc2nc(N3CCN(C)CC3)cc(C)c2c1", "CPE inhibition": 0.29}, {"compound": "CCCN(CCC)CCCNC(=S)Nc1ccc2nc(N3CCN(CC)CC3)cc(C)c2c1", "CPE inhibition": 3.38}, {"compound": "CCC(C)NC(=O)C1CCCN(S(=O)(=O)c2ccc(-n3cnnn3)cc2)C1", "note": "(stereo not given)", "CPE inhibition": 0.81}, {"compound": "Cc1ccc(S(=O)(=O)NNC(=O)Nc2cccc(F)c2)c(C)c1", "CPE inhibition": 0.14}]}]}
